In the library only some 19% were active in any assay of this set; here they are far more common.
TDP1 inh – blocks human tyrosyl-DNA phosphodiesterase 1 | Q9NUW8 | recombinant TDP1, AlphaScreen DNA substrate cleavage | Potency, µM (series often up to 130 µM), inactives show at the highest dose activity change, negative = inhibition, actives largely listed as inhibitors | hit rate 0.28% among 350,000 | AID 485290; note: potency is the fitted concentration of half-maximal effect; % is set by controls: 0 for no effect and ±100 for the full control effect; nearly all actives have a fitted effect of over 40% in size
Target sequence (Q9NUW8 whole entry, looked up): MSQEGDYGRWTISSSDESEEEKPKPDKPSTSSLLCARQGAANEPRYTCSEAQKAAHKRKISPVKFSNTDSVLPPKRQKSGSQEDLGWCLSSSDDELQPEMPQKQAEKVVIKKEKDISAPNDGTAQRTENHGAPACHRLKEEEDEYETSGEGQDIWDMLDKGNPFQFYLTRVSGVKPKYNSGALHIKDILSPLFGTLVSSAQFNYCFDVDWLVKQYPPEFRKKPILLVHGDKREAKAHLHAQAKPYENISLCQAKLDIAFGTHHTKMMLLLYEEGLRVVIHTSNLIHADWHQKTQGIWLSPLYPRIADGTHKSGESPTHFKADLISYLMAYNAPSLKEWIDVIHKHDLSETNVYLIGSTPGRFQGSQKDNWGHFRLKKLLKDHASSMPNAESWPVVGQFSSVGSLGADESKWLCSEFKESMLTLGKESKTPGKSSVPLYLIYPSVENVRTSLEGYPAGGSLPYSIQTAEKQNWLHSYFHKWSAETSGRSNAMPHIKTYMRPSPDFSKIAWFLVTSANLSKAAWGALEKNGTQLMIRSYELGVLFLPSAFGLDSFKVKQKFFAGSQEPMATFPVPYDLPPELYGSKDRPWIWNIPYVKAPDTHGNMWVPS
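E. coli-derived human Tdp1, 1 nM final. Cpd preinc 15 min RT; substrate 15 nM final, 5 min RT; AS bead mix 10 ug/ml final, 10 min RT. Signal loss = tyrosine-FITC cleavage. No-enzyme wells = max signal.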
IL1B secr inh – blocks inflammasome-driven IL-1 beta release | THP-1 LPS/ATP IL-1B secretion, AlphaLISA, 16 h; active compounds read low | activity change, % at 57.5 µM | hit rate 4.7% among 360,000; in the data active = activity change below about -50%; inconclusive = mostly about -30% to -49%; note: % is set by controls: 0 for no effect and ±100 for the full control effect
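Secreted IL-1B measured by AlphaLISA bead assay after 16 h compound exposure of THP-1 cells; compounds (final up to 57.5 uM) added 1 h before LPS (250 ng/mL) and ATP (1.25 mM) stimulation; lower signal means less secretion.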
TGFb SMAD3 inh – inhibitors of TGF-b signaling. HepG2 CAGA-GFP TGF-b/SMAD3 reporter, GFP fluorescence, 18 h; TGF-beta stimulated, 500 pg/mL final. Potency, µM (titrated, usually from 46.1 µM), without a hit: top-dose activity, negative = inhibition, usual class: inhibitors. hit rate 1.2% among 410,000; note: potency is the fitted concentration of half-maximal effect; % is set by controls: 0 for no effect and ±100 for the full control effect; nearly all actives have a fitted effect of over 65% in size
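Cell-based qHTS in HEPG2 carrying a CAGA-GFP Smad reporter; compounds added before 500 pg/mL final TGF-beta, 18 h incubation at 37 degrees C, GFP fluorescence quantified per cell by imaging cytometry.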
DT40 TDP1 no CPT – qHTS for Inhibitors of human tyrosyl-DNA phosphodiesterase 1 (TDP1): qHTS in cells in absence of CPT; DT40 Tdp1-/- hTDP1 cells, no CPT, ATP luminescence, 48 h; Potency, µM (series often up to 46.2 µM), without a hit: at the top dose activity change, negative = growth inhibition, actives largely listed as inhibitors; hit rate 15% among 420,000; AID 686978, 2013; note: potency is the fitted concentration of half-maximal effect; % is set by controls: 0 for no effect and ±100 for the full control effect; nearly all actives have a fitted effect of over 55% in size
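Compound effects on proliferation are scored in DT40 Tdp1-/-;hTDP1 cells in the absence of CPT. ATP levels (CellTiter-Glo luminescence) are recorded after a ≥48 hr, 37 °C incubation.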
HepG2 viability – HepG2 cytotoxicity, counter-screen for TGF-b inhibitors; AID 588856; Potency, µM (series often up to 46.1 µM), for inactives: at the highest dose activity change, negative = cytotoxicity, usual class: cytotoxic; HepG2 CAGA-GFP viability, ATP luminescence, 18 h; hit rate 0.76% among 410,000; note: potency is the fitted concentration of half-maximal effect
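HepG2 CAGA-GFP cells (1000/well, DMEM with 1% FBS) received compound, then TGF-beta at 500 pg/mL final, and were incubated 18 hours at 37 degrees C. Viability was read by CellTiter-Glo luminescence. Media-only wells were set as complete cell-killing and DMSO as no toxicity.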
TDP1 cell CPT – DT40-hTDP1 cell growth loss with CPT; chicken DT40 Tdp1-/-;hTDP1 cells + 20 nM CPT, ATP luminescence, 48 h; Potency, µM (series often up to 46.2 µM), for inactives: at the highest dose activity change, negative = growth inhibition, actives largely listed as inhibitors; hit rate 12% among 420,000; note: potency is the fitted concentration of half-maximal effect; % is set by controls: 0 for no effect and ±100 for the full control effect; nearly all actives have a fitted effect of over 55% in size
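Cell growth measured by CellTiter-Glo luminescence after a minimum 48 h, 37 C compound exposure with 20 nM CPT in Tdp1-knockout DT40 cells stably expressing hTDP1, seeded 400/well; qHTS titration format.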
Numbers without * were called inactive; ? = inconclusive; / = not tested or not shown; [ ] = another dose, or the depositor's remark. Unless noted, calls come from the whole dose curve; as a rule, active = well fitted curve in the direction sought with a large enough effect; inconclusive = small, poorly fitted or top-dose-only effect, or another doubt; inactive = no such curve, though single readings can be large; an effect the other way counts as inactive or inconclusive.

SMILES | TDP1 inh | IL1B secr inh | TGFb SMAD3 inh | DT40 TDP1 no CPT | HepG2 viability | TDP1 cell CPT
Cc1nn(C)c(Cl)c1CN1CCCC(C(=O)Nc2ccc(-c3cscn3)cc2)C1 (configuration not stated) | 4.0% | -69.0* | 5.0% | ? | -27.3% | 16.4µM*
O=c1cc(-c2ccccc2)[nH]c2ccc(Cl)cc12 | 3.1%[234 µM] | / | / | / | / | /
CC(C)(C)OC(=O)NCCCCCNC(=O)c1ncn(Cc2ccccc2)c1C(=O)NCCCCCNC(=O)OC(C)(C)C | 1.3% | -12.8 | ? | 16.4µM* | -2.4% | ?
CCOc1ccc(N(CC(=O)NCC2CCCO2)C(=O)CCC(=O)Nc2nccs2)cc1 (configuration not stated) | 3.0% | -8.6 | 13.9% | -12.0% | 7.1% | -1.2%
CC(C)CC1Nc2ncnc(N3CCOCC3)c2N(Cc2ccc(Br)cc2)C1=O (configuration not stated) | 0.7% | 9.9 | ? | ? | -1.4% | ?
CC1CCCC(C)N1CCCNC(=O)c1cc2c(s1)-c1ccccc1OC2 (configuration not stated) | 0.8% | -9.1 | ? | ? | 14.1µM* | ?
O=C(COC(=O)Cc1c(F)cccc1Cl)NC(=O)Nc1ccccc1F | 0.5% | 22.0 | -6.3% | -1.6% | -1.2% | 4.9%
Cc1ccc(-c2cc(=O)c3cc(C)ccc3[nH]2)cc1 | 1.0%[234 µM] | 56.9 | -9.4% | 3.66µM* | -25.4% | 5.17µM*
CC(C)C1OC(CCc2ccccc2)Cc2[nH][nH]c(=O)c21 (configuration not stated) | / | -6.7 | / | 23.1µM* | / | -23.1%
O=C(O)CC1(O)C(=O)N(Cc2ccccc2)c2ccccc21 (configuration not stated) | -7.7% | 14.3 | -1.5% | 5.2% | 5.6% | 8.1%
Cc1ccc(Cl)cc1N1CCN(S(=O)(=O)c2cn(C)c(C)n2)CC1 | 6.5% | / | -4.1% | ? | -20.9% | -20.2%
Cc1cccc(OCC(=O)Nc2ccc(C(=O)OCc3cc(=O)n4nc(C5CC5)sc4n3)cc2)c1 | -1.2% | / | -4.8% | -19.4% | 4.4% | -14.1%
c1nc(N2CCC3(CC2)OCCO3)c2c3c(sc2n1)CCCC3 | 2.1% | -13.5 | 0.0% | ? | -8.6% | ?
CC1=C(C(=O)N(C(C)C)C(C)C)CC(CC(=O)NCCCCc2ccccc2)C(=O)N1Cc1ccc(C(C)(C)C)cc1 (configuration not stated) | / | 0.0 | 11.2µM* | 20.6µM* | 17.8µM* | 23.1µM*
COCCn1c(=N)c(C(=O)NC(C)c2ccccc2)cc2c(=O)n3cc(C)ccc3nc21 (configuration not stated) | / | / | 96.2% | -10.1% | -0.9% | 8.9%
Cc1ccc(S(=O)(=O)N2CCN(C(=O)c3cc(-c4cccs4)nn3-c3ccccc3)CC2)cc1 | 5.3% | 0.0 | -8.4% | 18.4µM* | 0.5% | 13µM*
CCOC(=O)c1c(C)[nH]c(C(=O)CN2C(=O)NC(C)(c3ccc(C)cc3)C2=O)c1C (configuration not stated) | 1.9% | -7.9 | -16.5% | 23.1µM* | -27.7% | ?
NS(=O)(=O)c1ccc(CCNc2ncnc3c2cnn3-c2cccc(Cl)c2)cc1 | 2.6% | / | ? | ? | -39.9% | ?
Cc1c(NC(=O)Nc2cc(F)c(F)cc2Cl)c(=O)n(-c2ccccc2)n1C | / | -5.8 | -5.9% | -5.9% | -11.1% | -9.1%
COC(=O)/C(C#N)=C/c1c(-c2ccccc2)nc2n1CCS2 | 2.5% | -0.3 | 17.0% | ? | -14.7% | -20.0%
CCOC(=O)N1CCN(c2ccc(Cl)cc2)CC1 | 3.5% | 62.4 | -8.7% | -5.2% | 0.3% | -2.4%
CCCCC(=O)OCC(=O)Nc1cccc(S(=O)(=O)NC2=NCCCCC2)c1 | -2.5% | -4.6 | 19.2% | -6.4% | 4.2% | 1.6%
Cc1ccc(C)c(NS(=O)(=O)c2ccc(-c3cnc(C4CC4)o3)cc2)c1 | 2.7% | 51.0 | ? | 0.0052µM* | -49.8% | 0.0058µM*
COc1cccc(C2C(C(=O)Nc3cccnc3)=C(C)Nc3nc(SCc4ccccc4)nn32)c1 (configuration not stated) | 0.0% | / | 0.4% | -4.2% | -4.3% | -14.2%
COc1ccc(O)c(-c2cc(-c3ccc(F)cc3)n[nH]2)c1 | / | -51.1* | ? | ? | -15.2% | -25.2%
SMILES | TDP1 inh | IL1B secr inh | TGFb SMAD3 inh | DT40 TDP1 no CPT | HepG2 viability | TDP1 cell CPT
CCCCCC(=O)Nc1nc(C)c(-c2csc(Nc3ccc(Cl)cc3)n2)s1 | 10.4% | -6.2 | 9.2% | 13µM* | -26.3% | ?
CC1=CC(C)(C)NC(=S)N1c1ccc([N+](=O)[O-])cc1 | / | -2.1 | -1.4% | 20.6µM* | 1.7% | 29.1µM*
Cc1cc(/C=C2\SC(=S)NC2=O)cc(C)c1O | 8.6% | ? | 21.4% | ? | -48.1% | ?
CCOc1ccccc1NC(=O)n1ncc2cc(Cl)ccc21 | 5.7% | / | 2.0% | ? | 0.2% | -14.4%
CN1OC[C@@H]2CN[C@H](c3ccc(-c4ccc(C#N)cc4)cc3)C[C@@H]21 | / | 6.2 | 1.8% | 23.1µM* | -33.0% | 18.4µM*
N#Cc1ccc(CSc2ccc(S(=O)(=O)N3CCCC3)cn2)cc1 | -3.4% | -23.9 | ? | 25.9µM* | -57.0% | ?
CC(C)(C)c1ccc(Oc2ccc(NC(=O)c3cccs3)cn2)cc1 | 4.1% | -80.1* | ? | ? | -47.8% | ?
NS(=O)(=O)c1ccc(CCNc2nccn(-c3cccc(C(F)(F)F)c3)c2=O)cc1 | 0.0% | / | ? | ? | -19.9% | -16.6%
O=C1CCc2ccccc2N1Cc1ccccc1 | / | 23.6 | ? | -7.2% | -3.9% | 17.8%
[O-]/[N+](=C\c1ccccc1)c1ccc(Br)cc1 | 9.3% | 1.0 | -3.8% | 16.4µM* | -1.0% | ?
N#C/C(=C\c1c[nH]c2ccccc12)C(=O)Nc1ncc(Cc2ccc(Cl)cc2Cl)s1 | 2.6% | -60.7* | -8.2% | 16.4µM* | 2.9% | ?
O=C(NCCCN1CCOCC1)NC12CC3CC(CC(C3)C1)C2 | 4.2% | 11.0 | 12.0% | -28.5% | 13.3% | -14.6%
S=c1nc(C2CCCCC2)n(-c2ccccc2)[nH]1 | 3.5% | 18.9 | -1.4% | 23.1µM* | -9.1% | ?

Source: PubChem BioAssay
